From the supplement of paper PMC10849652
The full data set covers some 8,800 targets. This sample favours those with a hit. About 0.5% of all pairs of compound and target were hits.

Tests used:
Test in all cases: log2 fold change, soluble protein after heating vs DMSO (PISA); higher = thermal stabilisation; K562 lysate, 10 uM; active = over 0.2 and 3.5 SD of the protein, either way, in both replicates (recomputed)
[1] = compound: NCC(=O)Nc1ccc(-n2nc(C(F)(F)F)cc2-c2ccc3c(ccc4ccccc43)c2)cc1
Method in brief: (§1)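 A 30 min treatment with 10 μM compound was applied to crude K562 extract at 1 mg/mL protein in PBS pH 7.4 with 1 mM MgCl2. Heating for 3 min spanned 48°C-58°C, after which aliquots were pooled, adjusted to 0.5% NP-40 at 4°C and spun at 21,000xg for 90 min. TMTpro 16plex LC-MS/MS of the supernatant, with channel sums equalised, gave values recorded as log-two fold change in thermal stability against solvent controls, from duplicates.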

vorinostat = compound: O=C(CCCCCCC(=O)Nc1ccccc1)NO [vorinostat]
Method in brief: as §1

silmitasertib = compound: O=C(O)c1ccc2c(c1)nc(Nc1cccc(Cl)c1)c1ccncc12 [silmitasertib]
Method in brief: as §1

[2] = compound: O=C1NC(=O)C(c2cnc3ccccn23)=C1c1cn2c3c(cc(F)cc13)CN(C(=O)N1CCCCC1)CC2
Method in brief: as §1

entospletinib = compound: c1cn2cc(-c3ccc4cn[nH]c4c3)nc(Nc3ccc(N4CCOCC4)cc3)c2n1 [entospletinib]
Method in brief: as §1

Measured: log2 fold change

PGLS (UniProt O95336)
Chain of UniProt O95336 (O95336 whole entry, looked up): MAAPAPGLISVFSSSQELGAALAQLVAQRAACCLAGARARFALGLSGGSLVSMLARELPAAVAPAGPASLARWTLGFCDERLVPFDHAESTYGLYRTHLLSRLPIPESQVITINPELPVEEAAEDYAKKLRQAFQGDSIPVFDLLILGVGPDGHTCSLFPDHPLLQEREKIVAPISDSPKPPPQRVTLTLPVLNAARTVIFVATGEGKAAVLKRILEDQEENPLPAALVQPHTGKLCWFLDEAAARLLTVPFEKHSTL
inactive: [1] -0.08 | vorinostat 0.079 | silmitasertib -0.034 | [2] 0.072 | entospletinib 0.003

PIK3CB (UniProt P42338)
Chain of UniProt P42338 (P42338 whole entry, looked up): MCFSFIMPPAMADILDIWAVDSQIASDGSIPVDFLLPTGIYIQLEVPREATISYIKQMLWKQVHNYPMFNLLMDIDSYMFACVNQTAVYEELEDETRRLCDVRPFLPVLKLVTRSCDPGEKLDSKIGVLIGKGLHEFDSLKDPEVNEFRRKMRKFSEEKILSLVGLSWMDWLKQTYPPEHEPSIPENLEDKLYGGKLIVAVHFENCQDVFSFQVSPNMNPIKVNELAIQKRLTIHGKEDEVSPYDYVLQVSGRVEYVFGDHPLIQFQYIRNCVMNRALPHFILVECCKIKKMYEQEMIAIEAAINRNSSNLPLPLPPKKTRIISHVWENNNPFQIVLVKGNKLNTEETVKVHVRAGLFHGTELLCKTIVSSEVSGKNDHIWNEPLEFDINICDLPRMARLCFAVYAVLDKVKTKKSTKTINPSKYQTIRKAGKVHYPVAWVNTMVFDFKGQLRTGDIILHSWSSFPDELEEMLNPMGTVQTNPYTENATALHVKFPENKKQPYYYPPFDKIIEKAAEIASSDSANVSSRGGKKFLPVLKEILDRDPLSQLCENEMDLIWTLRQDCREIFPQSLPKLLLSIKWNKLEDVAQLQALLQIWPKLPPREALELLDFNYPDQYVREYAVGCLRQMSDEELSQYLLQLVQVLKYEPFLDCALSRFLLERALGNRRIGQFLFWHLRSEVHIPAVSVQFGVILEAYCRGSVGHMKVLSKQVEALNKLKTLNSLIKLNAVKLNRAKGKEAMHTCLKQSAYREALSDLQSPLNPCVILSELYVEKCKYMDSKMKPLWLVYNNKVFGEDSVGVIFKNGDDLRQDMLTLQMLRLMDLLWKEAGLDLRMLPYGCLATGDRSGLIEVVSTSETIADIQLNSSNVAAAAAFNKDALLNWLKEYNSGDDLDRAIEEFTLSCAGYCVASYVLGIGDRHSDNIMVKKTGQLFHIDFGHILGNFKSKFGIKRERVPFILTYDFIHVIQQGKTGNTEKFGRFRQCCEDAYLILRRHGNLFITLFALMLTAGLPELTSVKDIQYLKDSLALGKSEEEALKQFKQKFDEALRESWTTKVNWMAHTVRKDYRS
inactive: [1] -0.041 | vorinostat -0.395 | silmitasertib 0.321 | [2] -0.046 | entospletinib 0.038

PUS1 (UniProt Q9Y606)
inactive: [1] 0.04 | silmitasertib 0.041 | [2] -0.013 | entospletinib -0.022
active: vorinostat -0.321

PCYT1B (UniProt Q9Y5K3)
Chain of UniProt Q9Y5K3 (Q9Y5K3 whole entry, looked up): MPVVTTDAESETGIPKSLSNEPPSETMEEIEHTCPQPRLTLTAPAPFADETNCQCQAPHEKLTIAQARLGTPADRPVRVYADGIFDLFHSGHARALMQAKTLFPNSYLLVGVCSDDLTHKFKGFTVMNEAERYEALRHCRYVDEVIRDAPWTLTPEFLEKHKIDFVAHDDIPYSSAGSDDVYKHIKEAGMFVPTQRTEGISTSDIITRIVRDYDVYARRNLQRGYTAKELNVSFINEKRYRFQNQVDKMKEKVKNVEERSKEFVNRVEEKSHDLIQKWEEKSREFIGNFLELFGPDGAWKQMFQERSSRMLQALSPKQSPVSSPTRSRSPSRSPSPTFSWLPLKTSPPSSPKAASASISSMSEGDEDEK
inactive: [1] -0.03 | vorinostat 0.064 | silmitasertib -0.062 | [2] -0.027 | entospletinib 0.002

PRRC2A (UniProt P48634)
Chain of UniProt P48634 (P48634 whole entry, looked up): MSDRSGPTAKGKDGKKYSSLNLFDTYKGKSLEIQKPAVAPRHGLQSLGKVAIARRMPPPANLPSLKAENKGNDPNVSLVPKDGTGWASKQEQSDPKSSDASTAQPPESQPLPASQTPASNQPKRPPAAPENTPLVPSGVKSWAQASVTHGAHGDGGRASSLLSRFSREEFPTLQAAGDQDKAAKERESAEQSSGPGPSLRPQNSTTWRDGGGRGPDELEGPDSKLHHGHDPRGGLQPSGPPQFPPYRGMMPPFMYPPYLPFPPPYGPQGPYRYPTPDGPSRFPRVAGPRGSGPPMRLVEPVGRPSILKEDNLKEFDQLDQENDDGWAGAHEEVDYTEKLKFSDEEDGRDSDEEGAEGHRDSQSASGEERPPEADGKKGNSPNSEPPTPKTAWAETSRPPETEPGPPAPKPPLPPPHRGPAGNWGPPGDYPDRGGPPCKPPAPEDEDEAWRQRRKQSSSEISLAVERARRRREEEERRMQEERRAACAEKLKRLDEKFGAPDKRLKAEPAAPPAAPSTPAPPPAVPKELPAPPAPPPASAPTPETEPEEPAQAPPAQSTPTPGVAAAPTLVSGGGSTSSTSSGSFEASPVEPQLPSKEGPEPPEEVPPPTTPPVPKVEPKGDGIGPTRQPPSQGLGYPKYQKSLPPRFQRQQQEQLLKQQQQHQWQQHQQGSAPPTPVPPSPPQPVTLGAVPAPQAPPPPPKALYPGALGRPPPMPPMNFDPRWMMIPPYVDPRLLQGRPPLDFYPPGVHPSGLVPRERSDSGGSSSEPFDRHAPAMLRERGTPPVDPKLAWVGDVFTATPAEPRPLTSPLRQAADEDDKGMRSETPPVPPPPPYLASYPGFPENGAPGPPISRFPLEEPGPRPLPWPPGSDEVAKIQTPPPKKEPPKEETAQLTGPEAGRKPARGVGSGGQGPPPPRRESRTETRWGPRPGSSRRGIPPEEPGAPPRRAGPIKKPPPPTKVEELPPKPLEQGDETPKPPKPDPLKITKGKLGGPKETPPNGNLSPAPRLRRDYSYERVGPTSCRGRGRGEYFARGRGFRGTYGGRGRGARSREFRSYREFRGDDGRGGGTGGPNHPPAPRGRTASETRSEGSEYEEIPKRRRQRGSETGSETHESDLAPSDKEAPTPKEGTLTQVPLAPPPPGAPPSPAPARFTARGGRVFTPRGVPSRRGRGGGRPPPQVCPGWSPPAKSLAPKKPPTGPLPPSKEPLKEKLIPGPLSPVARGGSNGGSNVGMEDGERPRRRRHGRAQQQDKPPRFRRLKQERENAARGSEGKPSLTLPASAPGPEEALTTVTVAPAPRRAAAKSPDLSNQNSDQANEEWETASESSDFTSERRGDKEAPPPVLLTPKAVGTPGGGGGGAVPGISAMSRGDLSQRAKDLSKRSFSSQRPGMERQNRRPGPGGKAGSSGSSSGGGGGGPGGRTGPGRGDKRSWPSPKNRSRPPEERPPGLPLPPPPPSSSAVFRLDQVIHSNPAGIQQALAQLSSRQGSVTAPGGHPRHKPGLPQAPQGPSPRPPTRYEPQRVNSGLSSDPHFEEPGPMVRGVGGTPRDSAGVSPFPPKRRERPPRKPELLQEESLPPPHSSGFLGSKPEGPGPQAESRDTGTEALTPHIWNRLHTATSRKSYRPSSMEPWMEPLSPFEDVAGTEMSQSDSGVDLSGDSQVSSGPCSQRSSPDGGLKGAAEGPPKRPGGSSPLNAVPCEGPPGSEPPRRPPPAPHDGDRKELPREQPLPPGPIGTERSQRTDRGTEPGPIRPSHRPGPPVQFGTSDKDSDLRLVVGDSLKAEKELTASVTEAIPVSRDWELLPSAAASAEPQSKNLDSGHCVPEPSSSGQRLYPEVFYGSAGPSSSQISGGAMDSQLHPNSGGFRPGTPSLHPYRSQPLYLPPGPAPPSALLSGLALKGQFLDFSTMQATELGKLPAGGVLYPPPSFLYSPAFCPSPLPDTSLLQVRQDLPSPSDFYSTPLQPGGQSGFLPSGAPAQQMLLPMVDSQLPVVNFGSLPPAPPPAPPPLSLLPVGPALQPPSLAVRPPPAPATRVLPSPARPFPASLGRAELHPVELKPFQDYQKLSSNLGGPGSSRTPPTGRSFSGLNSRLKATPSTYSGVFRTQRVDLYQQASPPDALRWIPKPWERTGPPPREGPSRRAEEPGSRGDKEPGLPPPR
inactive: [1] 0.012 | vorinostat 0.108 | silmitasertib -0.026 | [2] -0.018 | entospletinib -0.003

PFN1 (UniProt P07737)
Chain of UniProt P07737 (P07737 whole entry, looked up): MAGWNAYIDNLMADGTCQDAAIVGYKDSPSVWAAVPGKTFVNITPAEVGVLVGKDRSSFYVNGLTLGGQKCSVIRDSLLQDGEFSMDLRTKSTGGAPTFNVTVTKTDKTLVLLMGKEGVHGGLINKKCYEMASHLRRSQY
inactive: [1] -0.006 | vorinostat 0.083 | silmitasertib -0.004 | [2] -0.014 | entospletinib 0.006

PGPEP1 (UniProt Q9NXJ5)
active: vorinostat -0.526
inactive: [1] 0 | silmitasertib 0.009 | [2] 0.012 | entospletinib -0.049

PHACTR4 isoform 2 (UniProt Q8IZ21)
Chain of UniProt Q8IZ21 (Q8IZ21 whole entry, looked up): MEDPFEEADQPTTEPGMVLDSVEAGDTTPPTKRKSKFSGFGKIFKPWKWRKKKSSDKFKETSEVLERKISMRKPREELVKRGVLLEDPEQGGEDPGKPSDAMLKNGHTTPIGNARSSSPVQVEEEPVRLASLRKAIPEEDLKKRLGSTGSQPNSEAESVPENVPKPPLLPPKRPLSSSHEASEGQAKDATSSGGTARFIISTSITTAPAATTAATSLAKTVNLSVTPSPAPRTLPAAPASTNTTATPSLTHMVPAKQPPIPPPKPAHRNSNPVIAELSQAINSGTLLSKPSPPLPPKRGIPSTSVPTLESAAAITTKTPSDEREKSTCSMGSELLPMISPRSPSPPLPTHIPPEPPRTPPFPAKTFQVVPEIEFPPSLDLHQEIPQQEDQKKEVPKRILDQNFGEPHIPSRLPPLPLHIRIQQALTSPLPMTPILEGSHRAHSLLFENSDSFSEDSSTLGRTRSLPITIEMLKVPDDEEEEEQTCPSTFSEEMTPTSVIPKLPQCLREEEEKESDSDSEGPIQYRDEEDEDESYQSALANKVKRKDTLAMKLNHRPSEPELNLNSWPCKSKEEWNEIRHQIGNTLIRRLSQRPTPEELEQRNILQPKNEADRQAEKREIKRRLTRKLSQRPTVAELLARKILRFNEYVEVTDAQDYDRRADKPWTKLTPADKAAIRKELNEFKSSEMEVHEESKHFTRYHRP
inactive: [1] 0.025 | vorinostat 0.014 | silmitasertib 0.01 | [2] 0.009 | entospletinib -0.024

PSTPIP2 (UniProt Q9H939)
Chain of UniProt Q9H939 (Q9H939 whole entry, looked up): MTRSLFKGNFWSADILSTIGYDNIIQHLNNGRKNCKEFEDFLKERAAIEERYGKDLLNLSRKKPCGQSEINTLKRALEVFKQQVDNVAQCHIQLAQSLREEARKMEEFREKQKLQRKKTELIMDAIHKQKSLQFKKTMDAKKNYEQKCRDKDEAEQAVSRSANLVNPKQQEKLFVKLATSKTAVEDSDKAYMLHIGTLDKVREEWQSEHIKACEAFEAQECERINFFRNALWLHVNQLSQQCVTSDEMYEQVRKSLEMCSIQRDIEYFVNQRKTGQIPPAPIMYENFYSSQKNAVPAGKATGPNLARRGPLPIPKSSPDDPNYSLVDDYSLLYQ
inactive: [1] 0.046 | silmitasertib 0.04 | [2] 0.017 | entospletinib -0.005
active: vorinostat -0.312
